The full list was thinned out, with hits kept by preference.
G9a block – G9a (human) methyltransferase inhibition. 350,000 compounds, 8.8% hits. G9a H3K9 monomethylation, AlphaScreen, 2 h. Potency, µM (doses to about 102 µM), for inactives: at the highest dose activity, negative = inhibition, hits mostly inhibitors. AID 504332; also: % is scaled to controls: 0 for no effect and ±100 for the full control effect; nearly all actives have a fitted effect of over 75% in size
Target sequence (Q96KQ7 913-1193 limits assumed): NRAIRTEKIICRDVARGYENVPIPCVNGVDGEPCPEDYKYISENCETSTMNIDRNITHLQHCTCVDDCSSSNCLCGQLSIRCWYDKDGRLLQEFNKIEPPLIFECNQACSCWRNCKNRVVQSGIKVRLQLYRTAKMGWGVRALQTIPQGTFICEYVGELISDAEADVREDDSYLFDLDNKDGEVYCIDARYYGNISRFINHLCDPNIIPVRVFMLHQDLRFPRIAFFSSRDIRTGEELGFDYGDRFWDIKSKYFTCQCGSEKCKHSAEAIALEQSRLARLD
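AlphaScreen detection with an anti-monomethyl H3K9 antibody quantified product after a 2 h room-temperature reaction containing 500 nM biotinylated H3K9 peptide, 20 µM SAM and 20 nM enzyme, which had been preincubated 15 min with compound.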
Sfp PPTase inh – inhibitors of Bacillus subtilis Sfp phosphopantetheinyl transferase; Biochemical Sfp PPTase activity, qHTS; Potency, µM, without a hit: largest response in the series, negative = inhibition, hits mostly inhibitors; 310,000 compounds, 3.5% hits;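 also: the enzyme is Sfp with the accession as filed and its product quenches rhodamine fluorescence; 0% = enzyme reaction without inhibitor and -100% = no enzyme wells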
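After 15 min at room temperature with compound, 15 nM Sfp received 5 uM rhodamine-CoA plus 12.5 uM BHQ-2-ybbR (50 mM Hepes pH 7.6, 10 mM MgCl2). Rate came from the fluorescence difference over 30 min, ex 525/em 598 nm.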
ALOX12 inh – inhibitors of human 12S-lipoxygenase ALOX12. 580,000 compounds, 1.1% hits. Potency, µM (highest dose often 108 µM), inactives show at the top dose activity change, negative = inhibition, usual class: inhibitors. P18054. AID 1671190. purified 12hLO, xylenol orange hydroperoxide absorbance; also: % is scaled to controls: 0 for no effect and ±100 for the full control effect
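Purified human 12hLO at 150 nM in 25 mM Hepes, 0.01% Triton X-100, pH 7.0, preincubated 15 min at room temperature with compound. Reaction started with 40 uM arachidonic acid, 30 min at room temperature. Hydroperoxide measured by Fe-xylenol orange, 573/405 nm absorbance ratio.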
GRP78 ERSR act – inducers of ER stress response in human glioma cells; U87-MG GRP78 promoter luciferase reporter, 16 h; Potency, µM, inactives show at the top dose activation, hits mostly activators; 420,000 compounds, 0.02% hits; AID 602332; also: series mostly up to about 76 µM; % of control where 0% means no effect; nearly all actives have a fitted effect of over 35% in size
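Stably transfected U87-MG human glioma cells carrying a GRP78-based luminescent sensor were seeded at 1000 cells/well, pin-dosed with compounds and incubated 16 h. Luciferase reagent was then added, and end-point luminescence was read after 10 min at room temperature.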
VDR inhibitor – blocks the human vitamin D receptor; P11473; VDR-SRC2-3 peptide fluorescence polarization, 2 h; Potency, µM, for the others: max response, negative = inhibition, actives largely listed as inhibitors; 400,000 compounds, 0.93% hits; also: % is scaled to controls: 0 for no effect and ±100 for the full control effect
Target sequence (P11473 whole entry, looked up): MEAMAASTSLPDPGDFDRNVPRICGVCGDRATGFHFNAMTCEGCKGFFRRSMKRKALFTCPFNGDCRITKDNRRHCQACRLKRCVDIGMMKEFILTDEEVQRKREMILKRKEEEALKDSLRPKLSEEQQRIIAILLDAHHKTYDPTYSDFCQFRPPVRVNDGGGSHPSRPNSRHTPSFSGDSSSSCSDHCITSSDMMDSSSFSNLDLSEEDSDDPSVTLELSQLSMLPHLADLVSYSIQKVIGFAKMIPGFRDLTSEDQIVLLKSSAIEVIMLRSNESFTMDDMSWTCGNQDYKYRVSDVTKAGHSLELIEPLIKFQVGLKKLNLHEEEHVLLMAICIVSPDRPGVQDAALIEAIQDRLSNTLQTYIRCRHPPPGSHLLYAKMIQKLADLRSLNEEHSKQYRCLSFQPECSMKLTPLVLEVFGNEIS
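VDR–SRC2-3 interaction, FP format. Cmpds 23 nl via pintool, brief spin, 2 h ambient incubation.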
Active calls of the source: *; i = inactive; ? = inconclusive; · = no result given; ! = repeats disagree; [ ] = another dose, or the depositor's remark. Calls follow the shape of the dose curve; as a rule, active = well fitted curve in the direction sought with a large enough effect; inconclusive = small, poorly fitted or top-dose-only effect, or another doubt; inactive = no such curve, though single readings can be large; an effect the other way counts as inactive or inconclusive. Potency is read from the fitted curve at half-maximal effect.

SMILES | G9a block | Sfp PPTase inh | ALOX12 inh | GRP78 ERSR act | VDR inhibitor
COc1ccc(OC)c(C2CC(=O)C(C)C(c3cc(OC)ccc3OC)N2)c1 (stereo not given) | 25%[59 µM] | 9% | 6% | 1% | 1%
COc1ccc(N2CCN(C(=O)NC34CC5CC(CC(C5)C3)C4)CC2)cc1 | ? | 2% | -21% | -4% | 3%
COc1cc(/C=N\Nc2nc3ccccc3o2)cc(OC)c1OC | 7%[59 µM] | -2% | 6% | 10% | -6%
Cc1ccc([N+](=O)[O-])c(OCCCN2CCCCCC2)c1 | ? | ? | -18% | 2% | -6%
O=c1ccc2cc(S(=O)(=O)N3CCCCC3)ccc2o1 | · | · | 6% | · | ·
O=C(NC(=S)Nn1cnnc1)c1ccccc1Br | -127%[59 µM] | 25µM* | -26% | -5% | ?
Cc1ccc(NC(=O)Cn2cccc2)cc1C | ? | 9% | 7% | 1% | -13%
O=C(OCC(=O)N1CCCCC1)c1ccccc1-c1nc2ccccc2s1 | · | · | 4% | · | ·
Cc1ccc(S(=O)(=O)N2CCN(C(=O)c3cc4cc(C)ccc4nc3C)CC2)cc1 | · | · | 40µM* | · | ·
COc1ccc(CC(=O)NC(C)c2nnc(SCC(=O)c3ccc(Br)cc3)n2C)cc1 (stereo not given) | 40µM* | ? | -31% | 5% | ?
Cn1c(-c2cc(Br)ccc2O)n[nH]c1=S | 0.5µM* | 11% | ? | -3% | 1%
c1ccn2c(SCc3ccc4c(c3)OCCO4)nnc2c1 | 56µM* | ? | -7% | -1% | 7%
O=C(O)C(c1c[nH]c2ccc(Cl)cc12)N1CCN(Cc2ccccn2)CC1 (stereo not given) | · | · | -6% | · | ·
CC(OC(=O)c1ccc(CO)cc1)C(=O)c1c[nH]c2ccccc12 (stereo not given) | · | · | 4% | · | ·
Cc1ccc(Nc2c(-c3ccc(C)cc3)nc3c(C)cccn23)cc1 | 11µM* | · | ? | 1% | 10%
COc1ccc(S(=O)(=O)N2CCN(C(=O)C3=Cc4cc(Cl)ccc4OC3)CC2)cc1OC | · | · | -14% | · | ·
CC1(C)NC(=O)N(Cc2ncc(-c3cccc(Cl)c3)o2)C1=O | · | · | 4% | · | ·
COc1cccc(-n2c(-c3ccco3)nc3c(cnn3-c3ccc(C)c(C)c3)c2=O)c1 | · | · | -16% | · | ·
Brc1cc2c(cc1/C=N/Nc1nc(N3CCCC3)nc(N3CCOCC3)n1)OCO2 | 16µM* | 4% | -9% | -2% | 6%
O=C(NC[C@H]1O[C@H](Cc2cc(-c3ccc(F)cc3)on2)CC[C@@H]1O)c1ccncc1 | · | · | 6%[176 µM] | · | ·
Fc1ccccc1COc1ccc(Br)cc1CNCc1cccnc1 | ? | -16% | ? | -3% | 0%
Cc1cccc(NC(=O)N2CCC(CCNS(=O)(=O)c3ccc(C(C)(C)C)cc3)CC2)c1 | · | · | 21% | · | ·
Cc1ccc(NS(=O)(=O)c2cccc3nsnc23)cc1C | -37% | 11% | ? | -4% | -10%
COc1ccc(Oc2coc3cc(OC(=O)c4ccc(Cl)cc4)ccc3c2=O)cc1 | · | · | -2% | · | ·
COc1ccc(-c2nc3c(c(SCC(=O)N4CCCCC4)n2)Cc2cc(Cl)ccc2O3)cc1 | -8%[59 µM] | · | -19% | -4% | 89µM*
SMILES | G9a block | Sfp PPTase inh | ALOX12 inh | GRP78 ERSR act | VDR inhibitor
CCOC(=O)C(C)/C(C)=N\Nc1ccc([N+](=O)[O-])cc1[N+](=O)[O-] (stereo not given) | 32µM* | -19% | -21% | -2% | -14%
Cc1ccc(S(=O)(=O)c2ccc(NN)cc2)cc1 | 8.9µM* | 3% | 3% | -7% | -8%
CCc1ccc(-c2nc(COC(=O)c3c(C)nsc3N)cs2)cc1 | · | · | 15% | · | ·
CC(C)c1ccccc1OCCCCN1CCCCC1 | · | · | 0% | -5% | -13%
CCc1ccc(-c2cc(-c3n[nH]c(=S)n3CC)c3ccccc3n2)cc1 | ? | 3% | · | · | ·
CCCc1cc(C(N)=O)c(NC(=O)c2cc(C)on2)s1 | ? | 32µM* | ? | 2% | -17%
COc1ccc(C(N)CCc2ccc(C)o2)cc1 (stereo not given) | 79µM* | -12% | 138% | 2% | 6%
Cc1cc(Br)ccc1NC(=O)c1ccc2c(Cl)c3c(nc2c1)CCC3 | · | · | -5% | · | ·
Fc1ccc(-c2cnc([C@@H]3COCCN3Cc3ccccc3F)[nH]2)c(F)c1 | · | · | -5%[176 µM] | · | ·
O=[N+]([O-])c1ccc(N2CCCCC2)nc1N1CCCCC1 | 28µM* | -11% | -1% | -2% | 2%
CCN(CC)CCN1C(=O)C(=O)/C(=C(/O)c2ccc(F)cc2)C1c1ccncc1 (stereo not given) | 11%[59 µM] | 8% | 8% | -3% | -8%
COCCCN1C(=O)C(=O)/C(=C(/O)c2ccc(OC)cc2)C1c1ccc(O)c(OC)c1 (stereo not given) | -6%[59 µM] | 0% | 6.3µM* | -1% | -16%
O=C(Cc1ccc(S(=O)(=O)N2CCOCC2)s1)Nc1ccccc1Br | · | -4% | 6% | -1% | -23%
CC(=O)c1c(C)[nH]c(-c2ccccc2)c1C | -9%[59 µM] | 2% | -3% | -1% | -2%
CCOC(=O)C(Sc1cc(C)nc(N)n1)C(C)=O (stereo not given) | 18µM* | 56µM* | ? | 0% | -20%
COC(=O)c1c(NC(NC(=O)CC(C)C)C(Cl)(Cl)Cl)sc2c1CCC2 (stereo not given) | 8%[59 µM] | -12% | -14% | -3% | -2%
S=C1CCC(c2ccc(Cl)cc2)=NN1c1ccccc1 | 40µM* | 3% | 0% | -5% | 6%
COc1ccccc1-n1cnnc1SCC(=O)NC(C)c1ccc(-c2ccccc2)cc1 (stereo not given) | · | · | 1.6µM* | · | ·
CN(C)c1ccc(CNS(=O)(=O)c2ccc3c(c2)NC(=O)CS3)cc1 | 50µM* | 6% | -3% | -2% | -12%
CCCCN(C(=O)c1cc(S(=O)(=O)N2CCOCC2)ccc1F)c1c(N)n(CCCC)c(=O)[nH]c1=O | · | · | -20% | -2% | -7%
CCC(=O)Nc1c(-c2cccs2)c(=O)c2ccccc2n1C | ? | 89µM* | -5% | -6% | -8%
O=C(NCc1ccccn1)c1cc2n(n1)C(C(F)(F)F)CC(c1ccco1)N2 (stereo not given) | ? | 13µM* | -22% | -4% | 11%
CCN=C(N/N=C/c1ccc([N+](=O)[O-])cc1)SC | 7.9µM* | 79µM* | 32µM* | -2% | -19%
CCOC(=O)c1sc(N)c(C#N)c1CSc1nnc(C2CC2)n1N | -23%[12.7 µM] | 12% | 24% | -3% | -2%
Cn1c(=O)c2c(SCC(=O)NCC3CCCO3)nc(-c3cccs3)nc2n(C)c1=O (stereo not given) | 50µM* | 9% | · | · | ·
CCN1C(=O)/C(=C/c2ccc(C)o2)N(C)C1=S | 8.9µM* | 6.3µM* | ? | 0% | ?
Cc1c(Cl)cccc1NC(=S)N(Cc1ccco1)C(C)c1ccccn1 (stereo not given) | ? | -10% | 25% | 2% | ?
CCN(CC)c1ccc(NC2CC(=O)N(CCc3ccc(OC)cc3)C2=O)cc1 (stereo not given) | ? | 32µM* | ? | 0% | ?
CC1CCc2c(C(=O)NCc3ccco3)csc2C1 (stereo not given) | 56µM* | -9% | -11% | 4% | 1%
CCOCCn1c(=O)c2c(nc(-n3nc(CC)cc3CC)n2C)n(C)c1=O | · | · | 10% | · | ·
